Laboratory results published in PubChem BioAssay.
“And” between values parts separate entries of the source, which are not always exact repeats. Equal entries are not always repeated. The source made the active and inactive calls.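 Rule for the calls, unless noted: active = compounds giving at least 50% inhibition in the cell-based MKP-3 phosphatase rescue imaging test; inactive = the rest.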

Tests used:
[1] = reduction of polyQ htt aggregates in cells – imaging, exon1htt(103Q)mCFP cells, high-content imaging, primary screen (AID 483;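 active = visual image review flags a hit and inhibition of aggregation exceeds 20%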;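 note: compound exposure lasted 3 days before fixation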;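 for nuclei count: percent of the per-plate median nuclei count of sample wells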); conditions: exon1htt(103Q)mCFP cell line, aggregate imaging, at 2 µM; inhibition of aggregation: stronger effect = higher value; nuclei count: measured here: cell count, toxicity
[2] = endothelial E-selectin expression blockers – imaging, HUVEC, immunofluorescence, MLSMR starter and 10KST1 sets, primary screen (AID 487;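 active = visually confirmed hit in the image check and inhibition above 20%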;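 for inhibition: signal is fraction of cell area covered by stained E-selectin grains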;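 for nuclei count: 100% = median nuclei count of all wells on the same plate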); conditions: HUVEC TNFalpha-induced E-selectin immunofluorescence imaging, at 2 µM; inhibition: stronger effect = higher value; nuclei count: measured here: cell number, toxicity
[3] = Primary imaging screen for DUSP6 inhibitors that restore phospho-Erk in transfected HeLa cells, chemical complementation (AID 609); conditions: HeLa MKP-3 transfected, phospho-Erk imaging KS statistic, at 10 µM, cells stimulated with TPA for 15 min;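 for inhibition: phospho-Erk level distribution per well compared with pooled transfected vehicle control wells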
[4] = biological target: Dual specificity protein phosphatase 6 (Homo sapiens) (UniProt Q16828); test: as above; conditions: HeLa MKP-3 transfected, phospho-Erk imaging KS statistic; at 10 µM; stronger effect = higher value; cells stimulated with TPA for 15 min
Dual specificity protein phosphatase 6 (Homo sapiens), sequence (Q16828 whole entry, looked up): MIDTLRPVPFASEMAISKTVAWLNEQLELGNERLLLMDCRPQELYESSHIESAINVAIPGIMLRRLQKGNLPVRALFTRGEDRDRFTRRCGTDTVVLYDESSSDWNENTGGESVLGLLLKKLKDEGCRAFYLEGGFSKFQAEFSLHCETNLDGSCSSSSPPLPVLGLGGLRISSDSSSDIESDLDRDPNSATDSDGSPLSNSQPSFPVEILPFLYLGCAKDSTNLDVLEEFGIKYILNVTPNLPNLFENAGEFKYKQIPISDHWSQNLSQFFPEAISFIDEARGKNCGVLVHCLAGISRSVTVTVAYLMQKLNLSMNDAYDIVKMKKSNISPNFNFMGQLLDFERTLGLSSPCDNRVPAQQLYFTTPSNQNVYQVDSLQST

[5] = biological target: Voltage-gated potassium channel subunit beta-2 (Rattus norvegicus) (UniProt P62483); test: inhibitors of rat Kvbeta2 reductase activity – biochemical, NADPH fluorescence, primary screen (AID 622;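 active = fluorescence slope higher than the sample average by over 3 SD, cut at about -0.22 in these data, passing the limit was not always enough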;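 note: slope of raw intensity against log time taken from 70 to 1610 s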); conditions: recombinant KvBeta, 4-cyanobenzaldehyde reduction, at 10 µM, stronger effect = higher value
Voltage-gated potassium channel subunit beta-2 (Rattus norvegicus), sequence (P62483 whole entry, looked up): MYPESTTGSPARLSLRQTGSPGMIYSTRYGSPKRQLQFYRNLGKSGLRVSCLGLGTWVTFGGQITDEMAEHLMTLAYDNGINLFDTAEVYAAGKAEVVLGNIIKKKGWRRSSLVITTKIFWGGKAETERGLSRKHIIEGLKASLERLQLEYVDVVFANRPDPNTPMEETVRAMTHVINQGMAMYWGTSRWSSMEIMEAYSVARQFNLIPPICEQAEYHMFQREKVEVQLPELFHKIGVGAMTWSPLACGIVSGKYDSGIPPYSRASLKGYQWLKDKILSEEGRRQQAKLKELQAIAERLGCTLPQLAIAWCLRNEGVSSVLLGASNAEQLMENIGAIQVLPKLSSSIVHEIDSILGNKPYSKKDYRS

[6] = biological target: Voltage-gated potassium channel subunit beta-2 (Rattus norvegicus) (UniProt P62483); test: enhancers of rat Kvbeta2 NADPH turnover – biochemical, NADPH fluorescence, primary screen (AID 623;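 active = NADPH fluorescence slope more negative than the mean of all samples by about 3 SD, 99.7% confidence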;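 note: fluorescence intensity change per second fitted from 20 to 320 s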); conditions: Recombinant KvBeta, NADPH fluorescence decrease slope, 10 min; at 10 µM; stronger effect = lower value
[7] = biological target: Alpha-2C adrenergic receptor (Homo sapiens) (UniProt P18825); test: compounds altering alpha2C-coupled GIRK flux – cell-based, HEK293 alpha2C/GIRK1/2, thallium flux, primary screen (AID 624;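 active = fluorescence slope after compound addition differing from the mean of all screened samples at 99.7% confidence, in either direction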;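 note: slope of fluorescence ratio to pre-addition baseline per second over 15 to 24 s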); conditions: thallium flux BTC fluorescence, at 10 µM, actives lie on both sides
Alpha-2C adrenergic receptor (Homo sapiens), sequence (P18825 whole entry, looked up): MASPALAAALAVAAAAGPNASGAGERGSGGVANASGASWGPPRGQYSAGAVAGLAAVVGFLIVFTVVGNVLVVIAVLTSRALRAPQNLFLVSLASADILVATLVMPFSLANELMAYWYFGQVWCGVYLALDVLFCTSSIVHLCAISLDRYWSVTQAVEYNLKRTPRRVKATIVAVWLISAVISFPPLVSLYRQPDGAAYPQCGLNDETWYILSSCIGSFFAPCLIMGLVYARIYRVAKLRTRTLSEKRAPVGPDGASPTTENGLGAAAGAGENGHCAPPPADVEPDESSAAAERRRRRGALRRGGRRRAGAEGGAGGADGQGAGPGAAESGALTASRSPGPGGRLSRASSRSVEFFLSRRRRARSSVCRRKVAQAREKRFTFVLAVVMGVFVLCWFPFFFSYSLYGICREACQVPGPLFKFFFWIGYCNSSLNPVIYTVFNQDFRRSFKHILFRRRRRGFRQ

[8] = loss of swimming-algae plug formation – whole organism, Chlamydomonas reinhardtii, WT vs cilia-less mutant, absorbance, 96-well, primary screen (AID 463189;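 active = inhibition at or above 50% relative to wild type and mutant plate controls; inactive = inhibition below 50%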;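 note: 0% = wild type cc124 cells in DMSO and 100% = ciliumless bld1 mutant cells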); conditions: Chlamydomonas reinhardtii gravitaxis, OD600 absorbance, 2 days; at 10 µM; stronger effect = higher value
[9] = blockers of RIG-like receptor reporter activation – cell-based, Sendai virus stimulus, luciferase, 10K MLSCN set, TLR/RLR signaling modifier project, primary screen (AID 602276;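 active = inhibition at or above 50% at 10 µM; inactive = inhibition below 50%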;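 note: firefly luciferase from ISG56 promoter only with Renilla not read in this screen; 0% = Sendai virus plus DMSO and 100% = medium plus DMSO without virus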); conditions: HEK293 RL24 IRF3 luciferase reporter, at 10 µM, stronger effect = higher value
[10] = TLR3 IRF3 reporter activation blockers – cell-based, poly I:C stimulus, luciferase, 10K MLSCN set, primary screen (AID 602277;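 active = inhibition of the reporter signal at or above 50%; inactive = inhibition below 50%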); conditions: HEK293-TLR3 RL24 IRF3 luciferase reporter, at 10 µM, stronger effect = higher value
[11] = inhibitors of TNFa-induced NFkB p65 translocation, primary screen, imaging, HUVEC, MLSMR starter and 10KST1 sets (AID 438;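 active = inhibition above 20% together with a positive visual image hit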;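 note: compound added about 3h40 before a 20 min TNFalpha stimulation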;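 for inhibition: signal is the nuclear over cytoplasmic p65 intensity ratio per well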); conditions: HUVEC TNFa-induced p65 nuclear translocation; cell count: measured here: nuclei count (cytotoxicity indicator), at 2.08 µM; inhibition: at 2 µM, stronger effect = higher value, 0% TNFa-plus-vehicle, 100% no-TNFa wells
[12] = biological target: Muscarinic acetylcholine receptor M4 (Homo sapiens) (UniProt P08173); test: M4-linked GIRK flux change, two-sided – cell-based, HEK293 M4/GIRK, thallium flux, BTC-AM, M4 allosteric agonist project, primary screen (AID 625;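 active = fluorescence slope after compound addition differing from the mean of all tested samples at 99.7% confidence, mostly higher but some lower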;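 note: thallium influx through GIRK channels coupled to M4 in HEK293 cells with BTC-AM dye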); conditions: at 10 µM, actives lie on both sides
Muscarinic acetylcholine receptor M4 (Homo sapiens), sequence (P08173 whole entry, looked up): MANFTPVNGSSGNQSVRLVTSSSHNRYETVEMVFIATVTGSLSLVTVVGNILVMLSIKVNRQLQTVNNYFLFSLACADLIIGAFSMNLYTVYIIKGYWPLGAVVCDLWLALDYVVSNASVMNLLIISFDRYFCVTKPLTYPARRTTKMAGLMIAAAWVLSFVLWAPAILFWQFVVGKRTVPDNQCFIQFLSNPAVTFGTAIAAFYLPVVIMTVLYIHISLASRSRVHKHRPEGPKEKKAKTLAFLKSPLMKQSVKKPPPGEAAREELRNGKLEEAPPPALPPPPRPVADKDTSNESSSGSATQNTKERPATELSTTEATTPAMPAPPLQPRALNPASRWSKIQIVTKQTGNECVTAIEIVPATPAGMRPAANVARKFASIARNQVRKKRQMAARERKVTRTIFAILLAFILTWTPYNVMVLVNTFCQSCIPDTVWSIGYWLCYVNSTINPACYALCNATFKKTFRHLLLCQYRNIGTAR

[13] = inhibitors of larval lipid processing in zebrafish, primary screen, whole organism, PED6 fluorescence, gall bladder and intestine (AID 686;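 active = a full or partial loss of lipid-probe fluorescence in the fish gall bladder, intestine or both, judged by eye; inactive = no fluorescence loss, or compound toxic to the fish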;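 note: larvae 5 to 7 days old with five fish per well; signal comes from phospholipase A2 cleavage of quenched PED6 carried via bile; overnight exposure to compound and PED6 before scoring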); conditions: Zebrafish larvae PED6 lipid processing, fluorescence scoring; screened at 20 µM (by protocol)
[14] = measured here: cell density z-score
[15] = measured here: nuclear c-Myc green intensity z-score
[16] = measured here: nuclear pErk red intensity z-score, stronger effect = higher value

Row | Structure (SMILES) | inhibition of aggregation [1] | nuclei count [1] [%] | inhibition [2] | nuclei count [2] | z-score [3, 14] | z-score [3, 15] | z-score [3, 16] | inhibition [4] | fluorescence slope [5] | NADPH fluorescence slope [6] | slope [7] | inhibition [8] | inhibition [9] | inhibition [10] | cell count [11] | inhibition [11] | fluorescence slope [12] | outcome [13]
1 | CC(=O)OCC(=O)[C@@]1(O)CC[C@H]2[C@@H]3CCC4=CC(=O)CC[C@]4(C)[C@H]3C(=O)C[C@@]21C | 16.5% (inactive) | 99.5 | -92.4% (inactive) | 97.4% | -1.29 | -1.69 | 0.158 | 3.59% (inactive) | -0.477 (inactive) | -6.1e-05 (inactive) | 0.00575 (inactive) | 9.11% (inactive) and 28.9% (inactive) | 3.98% (inactive) | 27.5% (inactive) | – | – | – | –
2 | CCN1CCc2c(C#N)c(NCc3ccccc3)nc(NCCO)c2C1 | – | – | -113% (inactive) | 151% | 0.614 | -1.73 | -1.03 | -5.81% (inactive) | -0.398 (inactive) | -3.2e-05 (inactive) | – | -0.503% (inactive) | – | – | 534 | -12% (inactive) | 0.00361 (inactive) | inactive
3 | CCN(CC)CC(=O)Nc1c(C)cccc1C | – | – | -39.3% (inactive) and -82.5% (inactive) | 130% and 116% | -0.149 and 1.01 | 0.72 and -0.684 | -0.101 and 0.844 | 15.3% (inactive) and 14.6% (inactive) | -0.457 (inactive) and -0.466 (inactive) | 7.7e-06 (inactive) and -5.7e-05 (inactive) | 0.00536 (inactive) and 0.0061 (inactive) | – | 11.4% (inactive) and 10.3% (inactive) | 39.6% (inactive) and 42.7% (inactive) | 642 and 715 | -6.5% (inactive) and -1% (inactive) | – | –
4 | Cn1c(N2CCOCC2)nc2c1c(=O)n(Cc1ccc(Cl)cc1)c(=O)n2C | – | – | -31.1% (inactive) | 101% | 0.134 | 0.368 | 0.486 | -2.09% (inactive) | -0.446 (inactive) | -3.4e-05 (inactive) | – | -7.86% (inactive) | – | – | 644 | 12.1% (inactive) | 0.00452 (inactive) | inactive
5 | Nc1nonc1C(=O)NCCN=Cc1cc(Cc2ccccc2)cc(Br)c1O | – | – | 49.5% (inactive) | 156% | -0.875 | 1.06 | 0.686 | -1.98% (inactive) | -0.41 (inactive) | -6.3e-05 (inactive) | – | -5.78% (inactive) | – | – | 537 | -4.9% (inactive) | 0.00522 (inactive) | inactive
6 | CCC(C(=O)Nc1ncn[nH]1)(C(F)(F)F)C(F)(F)F | – | – | -106% (inactive) | 171% | 0.655 | 0.101 | -0.238 | 7.93% (inactive) | -0.479 (inactive) | -4.9e-05 (inactive) | – | 27.8% (inactive) | – | – | 692 | 5.8% (inactive) | 0.0062 (inactive) | inactive
7 | O=C1C=C(NCCNc2c(F)c(F)c(CO)c(F)c2F)CCC1 | – | – | -87.2% (inactive) | 105% | 0.485 | -0.53 | -1.21 | 17.8% (inactive) | -0.396 (inactive) | -1.8e-05 (inactive) | – | 32.9% (inactive) | – | – | 504 | -12.3% (inactive) | 0.00657 (inactive) | inactive
8 | CCCCc1c(C)c2ccc(OCC(C)=O)cc2oc1=O | – | – | 51.6% (inactive) | 90.6% | -2.59 | 0.867 | -5.29 | 47.6% (inactive) | -0.472 (inactive) | -3.8e-05 (inactive) | – | -0.273% (inactive) | – | – | 647 | -10% (inactive) | 0.00708 (inactive) | inactive
9 | Cc1ccc(-c2nnc(OCCN3CCOCC3)c3ccccc23)cc1 | – | – | -85.1% (inactive) | 167% | 1.01 | -0.803 | -0.0262 | 4.37% (inactive) | -0.463 (inactive) | -2.6e-05 (inactive) | – | 30.5% (inactive) | – | – | 453 | 0.4% (inactive) | 0.00559 (inactive) | inactive
10 | COC(=O)c1[nH]c(C)c(/C(O)=C2\C(=O)C(=O)N(CCN3CCOCC3)C2c2cccnc2)c1C (configuration not stated) | – | – | -2.2% (inactive) | 163% | -1.96 | 0.711 | -3.8 | -3.95% (inactive) | -0.46 (inactive) | -0.000197 (inactive) | – | 5.4% (inactive) | – | – | 605 | -1.2% (inactive) | 0.00521 (inactive) | inactive
11 | Cc1cc(/C(O)=C2\C(=O)C(=O)N(CCN(C)C)C2c2ccncc2)ccc1OCc1ccccc1 (configuration not stated) | – | – | 9.6% (inactive) | 174% | -0.686 | 0.247 | -0.699 | 5.35% (inactive) | -0.481 (inactive) | -5.4e-05 (inactive) | – | 3.31% (inactive) | – | – | 664 | -0.2% (inactive) | 0.00492 (inactive) | inactive
12 | CCOC(=O)C1(c2nc(N)cs2)COC(=O)C1 (configuration not stated) | – | – | 15.9% (inactive) | 110% | 1.01 | 1.47 | -1.03 | 16% (inactive) | -0.497 (inactive) | -5e-05 (inactive) | – | -13.2% (inactive) | – | – | 529 | -7.1% (inactive) | 0.00548 (inactive) | inactive
